About 7,900 targets were measured; listed, in parts, are those with a hit and a random draw of the rest. About 0.6% of all pairs of compound and target were hits. Values without a mark were called inactive.
How the values were obtained:
Assay in all cases: log2 fold change, soluble protein after heating vs DMSO (PISA); higher = thermal stabilisation; K562 cells, 10 uM, 30 min; active = over 0.2 and 3.5 SD of the protein, either way, in both replicates (recomputed)
[1] = compound: CN1CCN(CCOc2cc(OC3CCOCC3)c3c(Nc4c(Cl)ccc5c4OCO5)ncnc3c2)CC1 [saracatinib]
How it was run: (§1)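 Values are thermal stability changes relative to control samples and are taken from duplicates. They are stated as log2 fold changes. Before quantification by TMTpro 16plex LC-MS/MS with equalised channel sums, K562 cells at 2×10^6 cells/mL were treated with 10 μM compound for 30 min, heated in aliquots for 3 min across 48°C-58°C, pooled, extracted in PBS with 0.5% NP-40 at 4°C, and centrifuged at 21,000xg for 90 min to give the soluble supernatant.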

[2] = compound: CN1CCN(c2nc(C3=C(c4c[nH]c5ccccc45)C(=O)NC3=O)c3ccccc3n2)CC1 [sotrastaurin]
How it was run: as §1

[3] = compound: CN1CC[C@H](c2c(O)cc(O)c3c(=O)cc(-c4ccccc4Cl)oc23)[C@H](O)C1 [alvocidib]
How it was run: as §1

[4] = compound: CN1CCc2c(c3ccccc3n2Cc2ccc(C(=O)NO)cc2)C1 [Tubastatin A]
How it was run: as §1

[5] = compound: CNC(=O)C1=CC=CC=C1NC2=NC(=NC=C2Cl)NC3=C(C=C(C=C3)N4CCOCC4)OC
How it was run: as §1

[6] = compound: CNC(=O)c1ccc(Nc2ncc(C(F)(F)F)c(NCc3nccnc3N(C)S(C)(=O)=O)n2)cc1 [defactinib]
How it was run: as §1

[7] = compound: CNCc1ccc(-c2[nH]c3cc(F)cc4c3c2CCNC4=O)cc1 [rucaparib]
How it was run: as §1

[8] = compound: CNc1nc(-c2ccc3c(N)n[nH]c3c2)cc(N2C[C@@H](C(=O)NC3CCCCC3)CC[C@H]2C)n1
How it was run: as §1

[9] = compound: COC(=O)N[C@@H](C)CNc1nccc(-c2cn(C(C)C)nc2-c2cc(Cl)cc(NS(C)(=O)=O)c2F)n1 [encorafenib]
How it was run: as §1

[10] = compound: COC(=O)[C@H](CCSC)NC(=O)C1=C(C=C(C=C1)NC[C@H](CS)N)C2=CC=CC=C2
How it was run: as §1

Sequence of UniProt O15066 (O15066 whole entry, looked up): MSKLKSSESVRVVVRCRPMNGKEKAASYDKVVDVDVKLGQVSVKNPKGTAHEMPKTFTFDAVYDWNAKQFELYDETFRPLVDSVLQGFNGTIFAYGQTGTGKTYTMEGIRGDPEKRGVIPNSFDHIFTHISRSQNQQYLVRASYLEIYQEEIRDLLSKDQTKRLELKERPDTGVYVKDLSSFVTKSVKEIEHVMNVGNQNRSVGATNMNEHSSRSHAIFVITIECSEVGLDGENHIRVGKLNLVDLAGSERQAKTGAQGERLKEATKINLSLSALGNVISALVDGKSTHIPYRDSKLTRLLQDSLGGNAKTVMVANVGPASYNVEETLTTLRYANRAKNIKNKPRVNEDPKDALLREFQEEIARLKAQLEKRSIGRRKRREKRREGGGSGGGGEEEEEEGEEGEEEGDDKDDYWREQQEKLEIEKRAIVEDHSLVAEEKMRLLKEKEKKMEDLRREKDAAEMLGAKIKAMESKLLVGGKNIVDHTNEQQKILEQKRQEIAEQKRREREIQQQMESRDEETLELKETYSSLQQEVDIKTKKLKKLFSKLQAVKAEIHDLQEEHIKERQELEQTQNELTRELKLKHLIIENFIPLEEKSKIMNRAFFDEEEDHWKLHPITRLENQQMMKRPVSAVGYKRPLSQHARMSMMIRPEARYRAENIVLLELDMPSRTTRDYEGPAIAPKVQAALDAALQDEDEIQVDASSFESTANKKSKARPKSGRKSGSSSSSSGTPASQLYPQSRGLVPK
Sequence of UniProt Q9NYL2 (Q9NYL2 whole entry, looked up): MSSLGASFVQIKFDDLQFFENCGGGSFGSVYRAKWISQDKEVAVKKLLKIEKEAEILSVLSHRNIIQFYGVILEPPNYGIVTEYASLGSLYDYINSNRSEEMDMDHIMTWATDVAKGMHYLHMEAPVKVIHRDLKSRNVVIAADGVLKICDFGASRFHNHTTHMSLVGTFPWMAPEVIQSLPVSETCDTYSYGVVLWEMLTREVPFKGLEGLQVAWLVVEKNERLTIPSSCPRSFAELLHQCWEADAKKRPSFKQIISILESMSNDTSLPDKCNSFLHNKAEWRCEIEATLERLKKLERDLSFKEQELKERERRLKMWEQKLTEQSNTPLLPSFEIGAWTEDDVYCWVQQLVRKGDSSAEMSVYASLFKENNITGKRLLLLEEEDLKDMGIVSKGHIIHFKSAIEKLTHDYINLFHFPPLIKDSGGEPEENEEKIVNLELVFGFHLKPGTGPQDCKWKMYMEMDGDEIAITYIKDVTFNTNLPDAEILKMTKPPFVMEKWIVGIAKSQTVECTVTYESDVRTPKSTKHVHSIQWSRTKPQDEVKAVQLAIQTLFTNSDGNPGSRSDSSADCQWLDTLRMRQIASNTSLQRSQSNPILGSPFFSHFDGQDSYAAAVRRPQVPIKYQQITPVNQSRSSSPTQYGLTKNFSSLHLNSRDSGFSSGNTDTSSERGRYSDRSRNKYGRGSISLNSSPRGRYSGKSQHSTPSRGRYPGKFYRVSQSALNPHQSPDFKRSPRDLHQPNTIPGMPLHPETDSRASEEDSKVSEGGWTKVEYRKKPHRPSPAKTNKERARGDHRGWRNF
Sequence of UniProt P10620 (P10620 whole entry, looked up): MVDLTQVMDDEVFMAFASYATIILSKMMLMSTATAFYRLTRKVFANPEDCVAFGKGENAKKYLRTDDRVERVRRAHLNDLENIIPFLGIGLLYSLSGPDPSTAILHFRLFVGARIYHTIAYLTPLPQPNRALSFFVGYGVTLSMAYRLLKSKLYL
Sequence of UniProt Q6N075 (Q6N075 whole entry, looked up): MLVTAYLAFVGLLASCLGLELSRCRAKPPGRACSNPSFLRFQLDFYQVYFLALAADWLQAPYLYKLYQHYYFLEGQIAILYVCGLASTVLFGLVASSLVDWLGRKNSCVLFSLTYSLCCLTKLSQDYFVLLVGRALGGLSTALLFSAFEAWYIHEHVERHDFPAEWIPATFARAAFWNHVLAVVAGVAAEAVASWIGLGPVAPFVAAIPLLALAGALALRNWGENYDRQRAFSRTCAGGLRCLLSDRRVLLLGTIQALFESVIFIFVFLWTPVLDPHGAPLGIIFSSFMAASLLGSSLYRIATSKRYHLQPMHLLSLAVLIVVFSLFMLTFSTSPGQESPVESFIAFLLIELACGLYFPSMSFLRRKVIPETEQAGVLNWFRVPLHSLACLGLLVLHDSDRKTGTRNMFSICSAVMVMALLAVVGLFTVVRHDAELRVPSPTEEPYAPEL
Sequence of UniProt Q9Y287 (Q9Y287 whole entry, looked up): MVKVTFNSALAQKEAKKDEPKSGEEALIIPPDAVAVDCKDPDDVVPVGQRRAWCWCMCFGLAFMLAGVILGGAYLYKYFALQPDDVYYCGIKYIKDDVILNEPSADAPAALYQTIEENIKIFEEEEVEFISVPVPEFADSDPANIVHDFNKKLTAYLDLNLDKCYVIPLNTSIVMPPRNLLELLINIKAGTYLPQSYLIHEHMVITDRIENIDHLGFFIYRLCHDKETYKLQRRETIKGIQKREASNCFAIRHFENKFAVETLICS
Sequence of UniProt P49441 (P49441 whole entry, looked up): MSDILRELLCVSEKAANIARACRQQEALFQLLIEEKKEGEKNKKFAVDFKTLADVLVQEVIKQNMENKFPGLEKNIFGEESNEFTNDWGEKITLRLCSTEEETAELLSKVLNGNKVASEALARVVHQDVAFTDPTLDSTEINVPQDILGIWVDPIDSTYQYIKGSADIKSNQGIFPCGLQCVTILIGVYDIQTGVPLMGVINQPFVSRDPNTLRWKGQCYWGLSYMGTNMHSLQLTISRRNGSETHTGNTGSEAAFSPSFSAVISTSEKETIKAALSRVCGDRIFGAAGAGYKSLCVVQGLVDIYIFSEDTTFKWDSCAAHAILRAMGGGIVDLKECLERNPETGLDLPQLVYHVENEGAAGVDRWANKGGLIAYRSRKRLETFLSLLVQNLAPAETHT
Sequence of UniProt Q92615 (Q92615 whole entry, looked up): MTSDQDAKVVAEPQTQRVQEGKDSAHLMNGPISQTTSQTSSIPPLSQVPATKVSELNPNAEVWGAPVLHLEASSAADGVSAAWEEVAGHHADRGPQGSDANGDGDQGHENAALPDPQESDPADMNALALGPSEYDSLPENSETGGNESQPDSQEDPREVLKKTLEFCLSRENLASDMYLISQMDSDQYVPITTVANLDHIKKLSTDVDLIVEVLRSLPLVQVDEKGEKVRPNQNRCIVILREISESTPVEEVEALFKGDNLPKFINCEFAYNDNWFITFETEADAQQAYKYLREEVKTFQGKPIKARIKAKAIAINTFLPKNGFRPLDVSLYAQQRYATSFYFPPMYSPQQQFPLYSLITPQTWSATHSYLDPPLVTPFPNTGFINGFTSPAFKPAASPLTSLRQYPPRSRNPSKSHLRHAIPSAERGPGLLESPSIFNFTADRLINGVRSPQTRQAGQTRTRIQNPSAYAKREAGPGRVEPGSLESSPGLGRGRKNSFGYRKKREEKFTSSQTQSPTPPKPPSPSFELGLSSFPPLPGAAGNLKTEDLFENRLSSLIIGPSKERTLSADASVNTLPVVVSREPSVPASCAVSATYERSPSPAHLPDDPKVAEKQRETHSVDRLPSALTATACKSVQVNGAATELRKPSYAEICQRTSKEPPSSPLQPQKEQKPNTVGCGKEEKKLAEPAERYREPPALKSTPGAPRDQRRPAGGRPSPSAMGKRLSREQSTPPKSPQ
Sequence of UniProt Q9H1B7 (Q9H1B7 whole entry, looked up): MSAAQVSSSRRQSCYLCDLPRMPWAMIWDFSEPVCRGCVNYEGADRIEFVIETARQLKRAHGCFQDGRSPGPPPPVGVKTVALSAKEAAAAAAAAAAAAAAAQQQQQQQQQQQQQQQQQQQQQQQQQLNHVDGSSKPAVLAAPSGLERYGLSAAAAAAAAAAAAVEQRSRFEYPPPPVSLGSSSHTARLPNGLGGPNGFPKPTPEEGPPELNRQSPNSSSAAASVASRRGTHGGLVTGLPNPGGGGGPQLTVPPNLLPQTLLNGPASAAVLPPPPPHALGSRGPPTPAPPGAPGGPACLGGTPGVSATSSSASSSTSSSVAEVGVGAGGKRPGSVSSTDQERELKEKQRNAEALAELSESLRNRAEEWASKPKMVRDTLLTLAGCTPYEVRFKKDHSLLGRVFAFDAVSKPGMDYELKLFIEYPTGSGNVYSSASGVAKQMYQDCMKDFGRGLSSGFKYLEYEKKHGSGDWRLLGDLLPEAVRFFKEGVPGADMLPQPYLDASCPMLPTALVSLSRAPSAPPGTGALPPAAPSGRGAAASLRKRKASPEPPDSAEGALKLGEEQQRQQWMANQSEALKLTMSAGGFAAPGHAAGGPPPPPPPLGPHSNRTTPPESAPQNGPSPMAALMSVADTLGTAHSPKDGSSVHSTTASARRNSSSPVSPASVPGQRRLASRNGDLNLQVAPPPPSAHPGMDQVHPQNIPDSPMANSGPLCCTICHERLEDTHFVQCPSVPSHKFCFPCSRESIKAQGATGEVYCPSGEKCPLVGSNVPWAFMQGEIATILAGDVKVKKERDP
Sequence of UniProt Q8N108 (Q8N108 whole entry, looked up): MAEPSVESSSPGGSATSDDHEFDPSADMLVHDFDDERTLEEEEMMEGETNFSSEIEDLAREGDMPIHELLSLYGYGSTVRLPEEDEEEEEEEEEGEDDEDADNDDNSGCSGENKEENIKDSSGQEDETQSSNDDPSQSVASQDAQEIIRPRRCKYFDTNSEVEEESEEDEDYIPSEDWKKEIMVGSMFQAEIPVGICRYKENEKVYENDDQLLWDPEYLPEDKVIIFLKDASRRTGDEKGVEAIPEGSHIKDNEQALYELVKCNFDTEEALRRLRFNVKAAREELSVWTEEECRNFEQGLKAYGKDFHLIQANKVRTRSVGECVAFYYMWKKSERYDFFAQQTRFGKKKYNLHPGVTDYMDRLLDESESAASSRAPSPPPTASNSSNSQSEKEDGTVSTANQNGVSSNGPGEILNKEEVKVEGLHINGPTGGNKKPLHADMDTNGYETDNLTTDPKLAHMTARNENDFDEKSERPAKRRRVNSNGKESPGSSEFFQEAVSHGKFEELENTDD

Target | log2 fold change [1] | log2 fold change [2] | log2 fold change [3] | log2 fold change [4] | log2 fold change [5] | log2 fold change [6] | log2 fold change [7] | log2 fold change [8] | log2 fold change [9] | log2 fold change [10]
IMMT isoform 2 (UniProt Q16891) | -0.069 | -0.036 | -0.071 | -0.076 | 0.131 | 0.029 | 0.023 | -0.111 | 0.017 | 0.067
MGST1 (UniProt P10620) | 0.042 | -0.013 | 0.01 | -0.174 | 0.009 | -0.037 | 0.003 | 0.021 | -0.147 | 0.018
KHDC4 (UniProt Q7Z7F0) | -0.139 | 0.027 | -0.15 | 0.052 | 0.019 | -0.058 | -0.058 | 0.023 | 0.008 | -0.023
MAIP1 (UniProt Q8WWC4) | 0.03 | 0.06 | -0.058 | 0.028 | 0.002 | -0.054 | -0.039 | -0.04 | 0.048 | 0.008
MAGOHB (UniProt Q96A72) | -0.047 | -0.009 | 0.03 | 0.014 | -0.007 | -0.003 | -0.021 | 0.022 | 0.019 | -0.071
MGST3 (UniProt O14880) | 0.037 | 0.064 | 0.021 | -0.01 | -0.029 | 0.012 | -0.027 | -0.028 | -0.033 | 0.053
MIER1 isoform 12 (UniProt Q8N108) | 0.026 | -0.024 | -0.079 | 0.297 (active) | -0.058 | -0.13 | -0.01 | -0.056 | -0.004 | 0.017
MIA2 (UniProt Q96PC5) | 0.003 | -0.106 | -0.052 | -0.013 | 0.021 | -0.085 | 0.074 | -0.001 | 0.07 | 0.037
LRRFIP1 (UniProt Q32MZ4) | 0.017 | 0.047 | 0.014 | -0.005 | -0.009 | -0.01 | -0.01 | -0.034 | -0.019 | 0.022
LARP4B (UniProt Q92615) | -0.009 | -0.083 | 0.004 | -0.033 | -0.025 | -0.037 | 0.273 | 0.02 | 0.094 | 0.032
MFSD5 isoform 2 (UniProt Q6N075) | 0.058 | 0.122 | 0.029 | -0.093 | 0.069 | 0.039 | 0.058 | -0.065 | -0.022 | 0.012
LYN (UniProt P07948) | -0.198 | -0.08 | 0 | 0.026 | -0.287 | -0.174 | 0.13 | -0.022 | 0.009 | 0.038
MAP3K20 (UniProt Q9NYL2) | -0.106 | 0.055 | 0.065 | 0.004 | 0.054 | -0.018 | 0.002 | 0.01 | 0.02 | -0.034
IRF2BPL (UniProt Q9H1B7) | 0.003 | -0.044 | -0.079 | 0.053 | 0.032 | -0.038 | 0.015 | -0.045 | -0.06 | -0.027
KCTD10 (UniProt Q9H3F6) | 0.221 | -0.002 | 0.018 | 0.071 | -0.011 | 0.013 | -0.07 | 0.007 | 0.015 | -0.07
IMMT isoform 4 (UniProt Q16891) | -0.012 | -0.002 | -0.009 | -0.033 | -0.014 | -0.012 | -0.055 | -0.007 | 0.012 | 0.002
KIFBP (UniProt Q96EK5) | -0.039 | 0.029 | -0.021 | -0.01 | 0.02 | -0.092 | 0.045 | -0.019 | 0.049 | -0.134
ILF2 (UniProt Q12905) | 0.039 | 0.041 | 0.325 | -0.058 | 0.015 | 0.491 (active) | 0.19 | 0.04 | 0.028 | 0.012
INPP1 (UniProt P49441) | 0.071 | 0 | -0.011 | 0.061 | 0.044 | -0.032 | -0.029 | 0.048 | 0.038 | -0.038
KIF3B (UniProt O15066) | -0.068 | 0.005 | -0.011 | 0.002 | 0.069 | 0.028 | -0.189 | -0.063 | 0.034 | -0.043
ITM2B (UniProt Q9Y287) | -0.181 | 0.123 | -0.053 | 0.143 | 0.06 | -0.007 | 0.007 | 0.091 | 0.098 | -0.096
LUC7L (UniProt Q9NQ29) | -0.005 | 0.056 | 0.062 | 0.006 | -0.119 | 0.022 | 0.076 | -0.049 | 0.039 | 0.022
LEMD2 (UniProt Q8NC56) | -0.048 | 0.004 | 0.061 | 0.014 | -0.058 | -0.126 | 0.11 | 0.041 | 0.023 | 0.013
MEPCE (UniProt Q7L2J0) | -0.019 | -0.022 | -0.112 | -0.104 | -0.052 | -0.192 | -0.056 | 0.049 | 0.067 | -0.077
KLC2 (UniProt Q9H0B6) | -0.107 | -0.032 | -0.095 | 0.086 | -0.017 | -0.13 | 0.001 | 0.051 | 0.036 | -0.051
KDM3B (UniProt Q7LBC6) | 0.01 | -0.089 | -0.091 | -0.01 | 0.072 | -0.161 | -0.058 | -0.093 | 0.054 | -0.029
KCTD2 (UniProt Q14681) | -0.276 | 0.226 | 0.188 | 0.015 | -0.076 | 0.038 | 0.066 | -0.243 | -0.128 | 0.082

Reference: the supplement of paper PMC10849652
